Measurements published in PubChem BioAssay AID1159580 (chemical genetic matrix, 2015).
Several values for one entry are separate records, joined by “and”; a condition that tells them apart may be missing. Identical values can stand only once. About 2,000 (36%) of roughly 5,500 compounds were called active. Not shown: some 18% with an inconclusive outcome. Rule as the data show it: active = normalized growth mostly below about 0.91 (no sharp cut-off); inconclusive = no clear call, values can overlap the other calls; inactive = mostly above about 0.92. Some of the results follow.

Test: chemical genetic growth profiling, strain panel (AID 1159580);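 also: tested at 20 µM; growth read once vehicle control cultures reached saturation at 30 °C; 1 = growth at the plate median or of vehicle wells; lower values mean less growth of the strain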
Details: growth OD
[1] = S. cerevisiae deletion strains, locus YDR150W, strain NUM1, hits give low values
[2] = S. cerevisiae deletion strains, locus YGR229C, strain SMI1, hits give low values
[3] = S. cerevisiae deletion strains, locus YJR075W, strain HOC1, hits give low values
[4] = S. cerevisiae deletion strains, locus YMR263W, strain SAP30, hits give low values
[5] = S. cerevisiae deletion strains, locus YNL153C, strain GIM3, hits give low values
[6] = S. cerevisiae deletion strains, locus YPL241C, strain CIN2, hits give low values

Measured: normalized growth

CN(C)c1ccc(O)c2c1C[C@H]1C[C@H]3[C@H](N(C)C)C(=O)C(C(N)=O)=C(O)[C@@]3(O)C(=O)C1=C2O
inactive: S. cerevisiae deletion strains, locus YAL013W, strain DEP1, hits give low values 0.988 | S. cerevisiae deletion strains, locus YBR021W, strain FUR4, hits give low values 0.915 | S. cerevisiae deletion strains, locus YBR229C, strain ROT2, hits give low values 0.947 | S. cerevisiae deletion strains, locus YCL029C, strain bik1, hits give low values 0.992 | S. cerevisiae deletion strains, locus YDL035C, strain GPR1, hits give low values 0.963 | S. cerevisiae deletion strains, locus YDL074C, strain BRE1, hits give low values 1 | S. cerevisiae deletion strains, locus YDL101C, strain DUN1, hits give low values 0.969 | S. cerevisiae deletion strains, locus YDL134C, strain PPH21, hits give low values 0.976 | S. cerevisiae deletion strains, locus YDL185W, strain tfp1, hits give low values 0.983 | S. cerevisiae deletion strains, locus YDL192W, strain arf1, hits give low values 0.962 | S. cerevisiae deletion strains, locus YDR101C, strain arx1, hits give low values 1 | [1] 0.975 | S. cerevisiae deletion strains, locus YDR162C, strain NBP2, hits give low values 0.964 | S. cerevisiae deletion strains, locus YDR318W, strain mcm21, hits give low values 0.996 | S. cerevisiae deletion strains, locus YDR388W, hits give low values 0.997 | S. cerevisiae deletion strains, locus YDR502C, strain sam2, hits give low values 0.986 | S. cerevisiae deletion strains, locus YEL061C, strain CIN8, hits give low values 0.984 | S. cerevisiae deletion strains, locus YER110C, hits give low values 0.974 | S. cerevisiae deletion strains, locus YER155C, strain BEM2, hits give low values 1.03 | S. cerevisiae deletion strains, locus YER167W, strain BCK2, hits give low values 0.984 | S. cerevisiae deletion strains, locus YGL078C, strain dbp3, hits give low values 0.974 | S. cerevisiae deletion strains, locus YGL086W, strain mad1, hits give low values 0.98 | S. cerevisiae deletion strains, locus YGL248W, strain PDE1, hits give low values 0.974 | S. cerevisiae deletion strains, locus YGR078C, strain PAC10, hits give low values 0.966 | S. cerevisiae deletion strains, locus YGR135W, strain pre9, hits give low values 0.974 | [2] 0.987 | S. cerevisiae deletion strains, locus YGR252W, strain gcn5, hits give low values 0.802 | S. cerevisiae deletion strains, locus YHR030C, strain SLT2, hits give low values 0.992 | S. cerevisiae deletion strains, locus YHR079C, strain IRE1 (second series), hits give low values 1 | S. cerevisiae deletion strains, locus YHR079C, strain IRE1, hits give low values 1.01 | S. cerevisiae deletion strains, locus YHR094C, strain hxt1, hits give low values 1.01 | S. cerevisiae deletion strains, locus YHR129C, strain ARP1, hits give low values 0.99 | S. cerevisiae deletion strains, locus YHR200W, strain rpn10, hits give low values 0.989 | S. cerevisiae deletion strains, locus YIL066C, strain RNR3, hits give low values 0.96 | S. cerevisiae deletion strains, locus YIL073C, strain SPO22, hits give low values 0.959 | S. cerevisiae deletion strains, locus YIL125W, strain kgd1, hits give low values 0.979 | S. cerevisiae deletion strains, locus YIR030C, strain dcg1, hits give low values 0.987 | S. cerevisiae deletion strains, locus YJL095W, strain BCK1, hits give low values 0.986 and 0.993 | S. cerevisiae deletion strains, locus YJL134W, strain LCB3, hits give low values 0.981 | S. cerevisiae deletion strains, locus YJL168C, strain set2, hits give low values 0.995 | S. cerevisiae deletion strains, locus YJL187C, strain SWE1 (second series), hits give low values 0.966 | S. cerevisiae deletion strains, locus YJR043C, strain POL32, hits give low values 0.992 | S. cerevisiae deletion strains, locus YJR066W, strain TOR1, hits give low values 0.941 | [3] 1 | S. cerevisiae deletion strains, locus YKL009W, strain mrt4, hits give low values 0.974 | S. cerevisiae deletion strains, locus YKL068W, hits give low values 0.995 | S. cerevisiae deletion strains, locus YKL085W, strain MDH1 (second series), hits give low values 0.982 | S. cerevisiae deletion strains, locus YKL085W, strain MDH1, hits give low values 0.982 | S. cerevisiae deletion strains, locus YKL190W, strain CNB1, hits give low values 0.998 | S. cerevisiae deletion strains, locus YKR001C, strain vps1, hits give low values 0.966 | S. cerevisiae deletion strains, locus YLR039C, strain RIC1, hits give low values 0.937 | S. cerevisiae deletion strains, locus YLR058C, strain SHM2, hits give low values 0.957 | S. cerevisiae deletion strains, locus YLR102C, strain apc9, hits give low values 0.989 | S. cerevisiae deletion strains, locus YLR113W, strain HOG1, hits give low values 1.01 | S. cerevisiae deletion strains, locus YLR262C, strain YPT6, hits give low values 0.895 | S. cerevisiae deletion strains, locus YLR268W, strain sec22, hits give low values 1.04 | S. cerevisiae deletion strains, locus YLR330W, strain CHS5, hits give low values 0.989 | S. cerevisiae deletion strains, locus YLR342W, strain FKS1 (second series), hits give low values 0.851 | S. cerevisiae deletion strains, locus YLR371W, strain rom2, hits give low values 0.98 | S. cerevisiae deletion strains, locus YLR418C, strain cdc73, hits give low values 0.909 | S. cerevisiae deletion strains, locus YML016C, strain PPZ1, hits give low values 0.974 | S. cerevisiae deletion strains, locus YML032C, strain rad52, hits give low values 1 | S. cerevisiae deletion strains, locus YML124C, strain tub3, hits give low values 0.991 | S. cerevisiae deletion strains, locus YMR078C, strain ctf18, hits give low values 0.993 | S. cerevisiae deletion strains, locus YMR223W, strain ubp8, hits give low values 0.934 | [4] 0.991 | S. cerevisiae deletion strains, locus YMR307W, strain GAS1, hits give low values 0.879 | S. cerevisiae deletion strains, locus YNL067W, strain RPL9B, hits give low values 1 | S. cerevisiae deletion strains, locus YNL128W, strain TEP1, hits give low values 0.922 | [5] 0.985 | S. cerevisiae deletion strains, locus YNL183C, strain NPR1, hits give low values 0.968 | S. cerevisiae deletion strains, locus YNL233W, strain BNI4, hits give low values 1 | S. cerevisiae deletion strains, locus YNL250W, strain rad50, hits give low values 0.975 | S. cerevisiae deletion strains, locus YNL271C, strain bni1, hits give low values 0.989 | S. cerevisiae deletion strains, locus YNL298W, strain CLA4, hits give low values 0.987 | S. cerevisiae deletion strains, locus YNL307C, strain MCK1, hits give low values 0.997 | S. cerevisiae deletion strains, locus YNL322C, strain KRE1, hits give low values 0.993 | S. cerevisiae deletion strains, locus YNR052C, strain pop2, hits give low values 0.978 | S. cerevisiae deletion strains, locus YOL006C, strain TOP1, hits give low values 0.887 | S. cerevisiae deletion strains, locus YOL012C, strain htz1 0.571 | S. cerevisiae deletion strains, locus YOL147C, strain pex11, hits give low values 0.994 | S. cerevisiae deletion strains, locus YOR061W, strain CKA2, hits give low values 0.967 | S. cerevisiae deletion strains, locus YOR069W, strain VPS5, hits give low values 0.985 | S. cerevisiae deletion strains, locus YOR136W, strain idh2, hits give low values 0.978 | S. cerevisiae deletion strains, locus YOR144C, strain elg1, hits give low values 0.996 | S. cerevisiae deletion strains, locus YOR184W, strain ser1, hits give low values 0.985 | S. cerevisiae deletion strains, locus YOR231W, strain MKK1, hits give low values 1.01 | S. cerevisiae deletion strains, locus YOR316C, strain cot1, hits give low values 0.998 | S. cerevisiae deletion strains, locus YPL055C, strain LGE1, hits give low values 0.958 | [6] 0.981 | S. cerevisiae deletion strains, locus YPL256C, strain CLN2, hits give low values 1.01 | S. cerevisiae deletion strains, locus YPR119W, strain clb2, hits give low values 0.996 | S. cerevisiae deletion strains, locus YPR141C, strain kar3, hits give low values 0.997 | S. cerevisiae deletion strains, locus YPR163C, strain tif3, hits give low values 0.99 | S. cerevisiae deletion strains, locus YPR167C, strain met16, hits give low values 1 | S. cerevisiae deletion strains, strain wtn01, hits give low values 1.02 | S. cerevisiae strains, strain wild type, hits give low values 0.981

CC1c2cccc(O)c2C(O)=C2C(=O)C3(O)C(O)=C(C(N)=O)C(=O)C(N(C)C)C3C(O)C21 (stereo unspecified)
active: [2] 0.835
inactive: S. cerevisiae deletion strains, locus YAL040C, strain CLN3, hits give low values 0.944 | S. cerevisiae deletion strains, locus YCL061C, strain MRC1 (second series), hits give low values 0.966 | [1] 0.983 | S. cerevisiae deletion strains, locus YDR363W, strain ESC2, hits give low values 0.936 | S. cerevisiae deletion strains, locus YER002W, strain NOP16, hits give low values 0.989 | [3] 0.971 | [4] 0.986 | [5] 0.891 | S. cerevisiae deletion strains, locus YNL175C, strain NOP13, hits give low values 0.993 | S. cerevisiae deletion strains, locus YNL197C, strain WHI3, hits give low values 1.02 | S. cerevisiae deletion strains, locus YNL224C, strain SQS1, hits give low values 0.989 | S. cerevisiae deletion strains, locus YOR083W, strain WHI5 (second series), hits give low values 0.977 | [6] 0.974
